Reference: PubChem BioAssay (EPA / NIEHS)
Calls of active or inactive are those of the source. Rule for the calls: active = hit-call score of the fitted dose curve at least 0.9, where 1 is the maximum; inactive = score below 0.9.

test: CCTE_Shafer_MEA_acute_network_burst_percentage: CCTE's Neural Acute Assay for Percentage of Network Bursts, Shafer Lab (AID 2284022);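 note: curves fitted for loss so actives lower network burst percentage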
Protocol: CCTE_Shafer_MEA_acute assay is conducted using Axion Biosystems 48 well microelectrode array (MEA) plates and Maestro recording system. Each well of the MEA plate contains a grid of 16 microelectrodes embedded in the culture surface. Electrically active cells, such as neurons, can be cultured over the electrodes, and electrical activity in these cells can be recorded extracellularly. The spontaneous firing of neurons is captured from each electrode on a microsecond timescale providing both temporally and spatially precise data. […] The CCTE_Shafer_MEA_acute assay uses primary cultures of rat cortical neurons. As these cultures mature over time, neural networks develop functional activity and form cohesive networks in which electrical activity can be highly coordinated. Baseline 40-minute recordings are made on days post-plating 13 or 15, followed by a secondary 40-minute recording after chemical exposure.CCTE_Shafer_MEA_acute_network_burst_percentage is a component of the CCTE_Shafer_MEA_acute assay. It measures the percent of spikes (action potential firings) in network bursts (temporally-clustered groups of spikes across multiple electrodes) as the number of spikes occuring in network bursts divided by the total number of spikes during a recording in a microelectrode array (MEA) using Axion Biosystems Maestro 768 channel amplifier with the AxIS adaptive spike detector. The recordings before and after chemical treatment are used to calculate a percent change in the network burst percentage in each well.Data from the assay component CCTE_Shafer_MEA_acute_network_burst_percentage was analyzed into 1 assay endpoint. This assay endpoint, CCTE_Shafer_MEA_acute_network_burst_percentage, was analyzed in the negative analysis fitting direction relative to DMSO as the negative control and baseline of activity. Using a type of functional reporter, gain or loss-of-signal activity can be used to understand electrical activity.
Spontaneous activity in the cortical cultures was recorded using an Axion Biosystems Maestro 768 channel amplifier and Axion Integrated Studios (AxIS) v1.8 (or later) software. The amplifier recorded from all channels simultaneously (gain = 1200 x; sampling rate = 12.5 kHz/channel): raw signals were filtered with a Butterworth band-pass filter (300-5000 Hz), which filters out slower local field potentials leaving only fast potentials, i.e., "spikes", arising from extracellular currents associated with action potentials (Pine 2006; Wheeler and Nam 2011). On-line spike detection of filtered signals was conducted with the AxIS adaptive spike detector, using a threshold of 8x the root mean squared (rms) noise on each channel. Any electrodes with rms noise levels greater than 5 uV were grounded (e.g., no data were recorded). Once grounded, an electrode was grounded for the duration of the experiment. All recordings were conducted at 37 C. Wells were deemed usable if on the day of the exposure >/= 10 electrodes were active (defined as >/= 5 spikes/min). On DIV 13 or 15, a minimum of three wells from one cortical culture preparation were treated with each compound (0.03-40 uM). Prior to recording baseline activity, each mwMEA plate was placed in the Maestro at 37 C and allowed to sit for 20 min while firing rates stabilized. Baseline activity (40 min) was recorded before the addition of each compound. An additional 40 min of spontaneous activity was recorded in the presence of each compound. Changes in network parameters relative to baseline were assessed following compound treatment.

| SMILES | outcome | AC50 |
| --- | --- | --- |
| O=C(Nc1ccc2[nH]ccc2c1)c1cc2cc(F)ccc2n1Cc1cccc(F)c1 | inactive |  |
| CC(C)(OO)c1ccccc1 | inactive |  |
| CCC(=O)C(CC(C)N(C)C)(c1ccccc1)c1ccccc1 (centres undefined) | inactive |  |
| CCC(C)(C)c1ccc(O)c(C(C)(C)CC)c1 |  | 36.6 µM (active) |
| CCN1CCC2(CC1)COc1cc3c(cc12)N(C(=O)c1ccc(-c2ccc(-c4nnc(C)o4)cc2C)cc1)CC3 |  | 24.9 µM (active) |
| CCCCCCCCc1ccc(O)cc1 |  | 3.39 µM (active) |
| CC(C)(C)c1cc(O)ccc1O | inactive |  |
| C[C@]12CCC(=O)C[C@@H]1CC[C@@H]1[C@@H]2CC[C@]2(C)[C@@H](O)CC[C@@H]12 | inactive |  |
| CC(C)(c1ccccc1)c1ccc(O)c(C(C)(C)c2ccccc2)c1 |  | 28.6 µM (active) |
| CC(=O)OC(c1ccccc1)C(Cl)(Cl)Cl (centres undefined) | inactive |  |
| C=C(C)C(=O)[O][Sn]([CH2]CCC)([CH2]CCC)[CH2]CCC |  | 0.205 µM (active) |
| CC(C)(C)CC(C)(C)c1ccc(O)cc1 | inactive |  |
| CC(=O)[O][Hg][c]1ccccc1 |  | 1.3 µM (active) |
| O=C(O)C(Cl)(Cl)Cl | inactive |  |
| O=C(O)C(F)(F)C(F)(F)C(F)(F)C(F)(F)C(F)(F)C(F)(F)C(F)(F)C(F)(F)C(F)(F)C(F)(F)F | inactive |  |
| CCOP(=S)(OCC)SCSP(=S)(OCC)OCC |  | 27 µM (active) |
| O=C1C2(Cl)C3(Cl)C4(Cl)C(Cl)(Cl)C5(Cl)C3(Cl)C1(Cl)C5(Cl)C24Cl (centres undefined) | inactive |  |
| COC(=O)Cc1ccccc1 | inactive |  |
| ClC1(Cl)C2(Cl)C3(Cl)C4(Cl)C(Cl)(Cl)C5(Cl)C3(Cl)C1(Cl)C5(Cl)C24Cl (centres undefined) | inactive |  |
